From PubChem BioAssay (EPA / NIEHS) come the findings set out here.

Read-out in assay [1]: C-C motif chemokine 2 (Homo sapiens) (UniProt P13500)
Briefly: BSK_KF3CT_MCP1: BioMAP Diversity Plus: KF3CT Assay for Monocyte Chemoattractant Protein 1 (MCP1/CCL2) Biomarker Activity (AID 2283073). Particulars: primary human keratinocytes with fibroblasts; actives raise or lower the signal. The essentials:
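Biomarker MCP-1 is measured by ELISA in primary human keratinocytes co-cultured with foreskin fibroblasts, 24 h after chemical treatment; DMSO serves as the negative control and activity baseline.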

Read-out in assay [2]: Matrix Metallopeptidase 9 (MMP9), MMP9 (gene 4318)
Briefly: BSK_KF3CT_MMP9: BioMAP Diversity Plus: KF3CT Assay for Matrix Metallopeptidase 9 (MMP9) Biomarker Activity (AID 2283074).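 On AC50: MMP9 protein level quantified by ELISA in the co-culture.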 Conditions: primary human keratinocytes with fibroblasts; actives raise or lower the signal. The method, boiled down: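 Human keratinocyte and foreskin fibroblast co-culture exposed to chemicals for 24 h; MMP9 biomarker measured by ELISA, bidirectional fitting relative to DMSO; cytotoxicity tracked by SRB total protein staining in parallel cultures.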

Read-out in assay [3]: urokinase plasminogen activator (uPA), PLAU (gene 5328)
Briefly: BSK_KF3CT_uPA: BioMAP Diversity Plus: KF3CT Assay for urokinase plasminogen activator (uPA) Biomarker Activity (AID 2283075). Conditions: primary human keratinocytes with fibroblasts; actives raise or lower the signal. The essentials:
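Primary human keratinocyte/foreskin fibroblast co-culture exposed to chemical; uPA measured by ELISA at 24 h. Bidirectional fit versus DMSO, with parallel SRB total-protein staining for cytotoxicity.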

Read-out in assay [4]: CD40, CD40 (gene 958)
Briefly: BSK_LPS_CD40: BioMAP Diversity Plus: LPS Assay for CD40 Biomarker Activity (AID 2283076). Conditions: primary human HUVEC with PBMC; actives raise or lower the signal. The method, boiled down: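 Using a multiplexed primary human co-culture (umbilical vein endothelium plus PBMC), CD40 was read by ELISA 24 h after dosing, with cytotoxicity tracked by sulforhodamine B staining of parallel cultures and activity fitted bidirectionally versus DMSO.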

Read-out in assay [5]: E-selectin (Homo sapiens) (UniProt P16581)
Briefly: BSK_LPS_Eselectin: BioMAP Diversity Plus: LPS Assay for Eselectin Biomarker Activity (AID 2283077). Particulars: primary human HUVEC with PBMC; actives raise or lower the signal. The method, boiled down: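 Dose chemical onto LPS-driven HUVEC/PBMC co-culture; after 24 h, run ELISA for E-selectin; fit up- and down-going responses relative to DMSO control.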

Read-out in assay [6]: Interleukin-8 (IL8), CXCL8 (gene 3576)
Briefly: BSK_LPS_IL8: BioMAP Diversity Plus: LPS Assay for Interleukin-8 (IL8) Biomarker Activity (AID 2283078). Conditions: primary human HUVEC with PBMC; actives raise or lower the signal. The method, boiled down:
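In this LPS system, chemical-treated human umbilical vein endothelium/PBMC co-cultures were harvested at 24 h for IL-8 ELISA.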

The nature of assay [7]: BSK_LPS_SRB: Viability Assessment in the BioMAP Diversity Plus: LPS Assay (AID 2283079).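 Further: total protein by sulforhodamine B absorbance as a cytotoxicity measure; measured one day after compound addition; fitted in both directions against DMSO so loss or gain of signal counts.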 Particulars: primary human HUVEC with PBMC. The essentials:
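Cytotoxicity endpoint in human endothelial–PBMC co-culture: 24 h exposure, then SRB (0.1%) staining, 560 nm read.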

Read-out in assay [8]: Interleukin-1 alpha (IL1a), IL1A (gene 3552)
Briefly: BSK_LPS_IL1a: BioMAP Diversity Plus: LPS Assay for Interleukin-1 alpha (IL1a) Biomarker Activity (AID 2283080). Particulars: primary human HUVEC with PBMC; actives raise or lower the signal. The method, boiled down: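 Primary human HUVEC and PBMC co-culture stimulated with LPS is dosed and harvested at 24 h. Both increases and decreases in ELISA-measured IL-1a are scored relative to DMSO.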

Read-out in assay [9]: Monocyte Chemoattractant Protein-1 (MCP1), CCL2 (gene 6347)
Briefly: BSK_LPS_MCP1: BioMAP Diversity Plus: LPS Assay for Monocyte Chemoattractant Protein-1 (MCP1) Biomarker Activity (AID 2283081).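 On AC50: secreted MCP-1 protein quantified by ELISA in culture supernatant.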 Particulars: primary human HUVEC with PBMC; actives raise or lower the signal. The method, boiled down: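 Values derive from bidirectional fitting against DMSO of ELISA-measured MCP-1 in a human primary endothelial and mononuclear cell co-culture, 24 h after chemical addition under LPS activation.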

The nature of assay [10]: BSK_LPS_PGE2: BioMAP Diversity Plus: LPS Assay for Prostaglandin E2 (PGE2) Biomarker Activity (AID 2283082).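 On AC50: secreted prostaglandin E2 measured by ELISA in LPS-stimulated co-culture.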 Conditions: primary human HUVEC with PBMC; actives raise or lower the signal. The essentials:
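LPS-activated HUVEC/PBMC co-culture; cmpd dosed, 24 h; PGE2 by ELISA; bidirectional fit vs DMSO; SRB (0.1%, TCA-fixed, 560 nm) in parallel plates for overt cytotox.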

Read-out in assay [11]: Macrophage colony-stimulating factor (MCSF), CSF1 (gene 1435)
Briefly: BSK_LPS_MCSF: BioMAP Diversity Plus: LPS Assay for Macrophage colony-stimulating factor (MCSF) Biomarker Activity (AID 2283083). Conditions: primary human HUVEC with PBMC; actives raise or lower the signal. The essentials:
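Bidirectional fit versus DMSO of ELISA-measured M-CSF in co-cultured human umbilical vein endothelial cells and PBMC, sampled 24 h after dosing.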

Read-out in assay [12]: Tumor necrosis factor (Homo sapiens) (UniProt P01375)
Briefly: BSK_LPS_TNFa: BioMAP Diversity Plus: LPS Assay for Tumour Necrosis Factor alpha (TNFa) Biomarker Activity (AID 2283085). Particulars: primary human HUVEC with PBMC; actives raise or lower the signal. The essentials: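 Read-out is ELISA of TNFa in primary human endothelial cell–PBMC co-cultures at 24 h after compound. Activity in either direction was fitted against DMSO.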

Read-out in assay [13]: Vascular cell adhesion molecule 1 (VCAM1), VCAM1 (gene 7412)
Briefly: BSK_LPS_VCAM1: BioMAP Diversity Plus: LPS Assay for Vascular cell adhesion molecule 1 (VCAM1) Biomarker Activity (AID 2283086). Particulars: primary human HUVEC with PBMC; actives raise or lower the signal. The method, boiled down:
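HUVEC + PBMC co-culture, LPS system; compound 24 h; VCAM-1 by ELISA; bidirectional fit vs DMSO control; parallel SRB (0.1%, TCA-fixed, 560 nm) for cytotoxicity.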

Read-out in a further assay: CD38, CD38 (gene 952)
Briefly: BSK_SAg_CD38: BioMAP Diversity Plus: SAg Assay for CD38 Biomarker Activity (AID 2283087). Particulars: primary human HUVEC with PBMC; actives raise or lower the signal. The essentials: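 Human HUVEC plus PBMC co-culture stimulated with superantigen; CD38 measured by ELISA 24 h after chemical dosing. Fluorescence read-out, bidirectional fit against DMSO; cytotoxicity tracked in parallel by SRB and Alamar Blue.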

Read-out in assay [14]: CD40, CD40 (gene 958)
Briefly: BSK_SAg_CD40: BioMAP Diversity Plus: SAg Assay for CD40 Biomarker Activity (AID 2283088). Conditions: primary human HUVEC with PBMC; actives raise or lower the signal. The essentials: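 Endpoint derived by fitting increases or decreases versus DMSO controls. CD40 is detected by fluorescence ELISA in a human vascular co-culture of endothelium and PBMC at 24 h.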

Read-out in a further assay: CD69, CD69 (gene 969)
Briefly: BSK_SAg_CD69: BioMAP Diversity Plus: SAg Assay for CD69 Biomarker Activity (AID 2283089).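 On AC50: cell surface CD69 protein quantified by ELISA with fluorescence detection.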 Conditions: primary human HUVEC with PBMC; actives raise or lower the signal. The method, boiled down: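 Values derive from bidirectional fitting relative to DMSO vehicle. Cells: umbilical vein endothelium plus peripheral blood mononuclear cells, treated 24 h before fluorescent ELISA for CD69.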

Read-out in assay [15]: Monocyte Chemoattractant Protein-1 (MCP1), CCL2 (gene 6347)
Briefly: BSK_SAg_MCP1: BioMAP Diversity Plus: SAg Assay for Monocyte Chemoattractant Protein-1 (MCP1) Biomarker Activity (AID 2283090). Conditions: primary human HUVEC with PBMC; actives raise or lower the signal. The essentials: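 MCP-1 levels in the endothelial–PBMC SAg co-culture were quantified by ELISA at 24 h post-dosing; both increases and decreases versus DMSO scored. Cytotoxicity monitored by SRB total protein in parallel cultures.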

Read-out in assay [16]: Tissue Factor, F3 (gene 2152)
Briefly: BSK_LPS_TissueFactor: BioMAP Diversity Plus: LPS Assay for Tissue Factor Biomarker Activity (AID 2283084). Particulars: primary human HUVEC with PBMC; actives raise or lower the signal. The essentials: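 Read-out: CD142 ELISA, 24 h. System: LPS-driven human endothelial/PBMC co-culture. Analysis: up- or down-signal fitted against DMSO.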

Read-out in assay [17]: E-selectin (Homo sapiens) (UniProt P16581)
Briefly: BSK_SAg_Eselectin: BioMAP Diversity Plus: SAg Assay for Eselectin Biomarker Activity (AID 2283091). Conditions: primary human HUVEC with PBMC; actives raise or lower the signal. The essentials: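 Endpoint values derive from bidirectional fitting relative to DMSO, using ELISA-measured E-selectin in a human vascular co-culture (umbilical vein endothelium plus PBMC) sampled 24 h after dosing.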

Read-out in assay [18]: Monokine induced gamma interferon (MIG), CXCL9 (gene 4283)
Briefly: BSK_SAg_MIG: BioMAP Diversity Plus: SAg Assay for Monokine induced gamma interferon (MIG) Biomarker Activity (AID 2283092). Particulars: primary human HUVEC with PBMC; actives raise or lower the signal. The method, boiled down: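 Values reflect bidirectional fitting of ELISA-measured MIG against DMSO vehicle, taken 24 h after dosing of a co-culture of human umbilical vein endothelial cells and peripheral blood mononuclear cells.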

Values joined by “and” are separate entries in the source; they are usually repeats but may differ in a detail not shown here. Equal values may be shown once. A structure can be active in one record and inactive in another. Active and inactive are the calls of the source. How the source made its calls: active means hit-call score of the fitted dose curve at least 0.9, where 1 is the maximum; inactive means score below 0.9.

Chain of E-selectin (Homo sapiens) (P16581 whole entry, looked up): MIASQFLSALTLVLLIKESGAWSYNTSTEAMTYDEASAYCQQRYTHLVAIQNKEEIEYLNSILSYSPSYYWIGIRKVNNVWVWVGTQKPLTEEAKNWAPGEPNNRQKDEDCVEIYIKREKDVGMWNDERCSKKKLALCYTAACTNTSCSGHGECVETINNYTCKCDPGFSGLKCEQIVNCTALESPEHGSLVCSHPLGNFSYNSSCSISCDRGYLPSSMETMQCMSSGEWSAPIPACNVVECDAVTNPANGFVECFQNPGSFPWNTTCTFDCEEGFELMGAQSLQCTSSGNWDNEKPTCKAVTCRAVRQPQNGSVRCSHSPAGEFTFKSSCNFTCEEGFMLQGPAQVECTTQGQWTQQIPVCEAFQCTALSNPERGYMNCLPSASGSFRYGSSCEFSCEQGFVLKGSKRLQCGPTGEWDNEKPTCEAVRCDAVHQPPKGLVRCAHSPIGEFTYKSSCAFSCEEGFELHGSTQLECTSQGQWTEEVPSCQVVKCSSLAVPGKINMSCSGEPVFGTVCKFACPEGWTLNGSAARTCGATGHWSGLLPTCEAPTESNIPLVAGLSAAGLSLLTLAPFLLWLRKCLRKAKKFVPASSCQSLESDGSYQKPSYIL
Chain of Tumor necrosis factor (Homo sapiens) (P01375 whole entry, looked up): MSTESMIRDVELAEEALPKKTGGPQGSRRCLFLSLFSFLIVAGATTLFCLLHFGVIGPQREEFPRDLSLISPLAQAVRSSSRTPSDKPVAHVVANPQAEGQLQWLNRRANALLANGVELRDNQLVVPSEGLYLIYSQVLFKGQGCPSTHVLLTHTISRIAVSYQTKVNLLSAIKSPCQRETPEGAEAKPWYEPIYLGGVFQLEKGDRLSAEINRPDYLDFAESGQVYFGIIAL

In the case of `CC(=O)Nc1ccc(O)cc1`, the outcome is “inactive” in [1]; “inactive” in assay [2]; “inactive” in assay [3]; “inactive” with CD40, CD40 (gene 958) [4]; “inactive” in assay [5]; “inactive” in assay [6]. Moreover, the outcome in assay [7], in assay [8], in assay [9], in assay [10], in assay [11] and in assay [12] was inactive. For the same compound, the outcome in [13] is “inactive”; with CD38, CD38 (gene 952), “inactive”; in the assay with CD40, CD40 (gene 958) [14], “inactive”; in the assay with CD69, CD69 (gene 969), “inactive”; in assay [15], “inactive”.
As to `C=CC(C)(CCC=C(C)C)OC(C)=O` (centres undefined), the outcome in assay [1] was “inactive”; with CD40, CD40 (gene 958) [4], “inactive”; in [5], “inactive”; in assay [6] it was “inactive”; in assay [7] it was “inactive”; in assay [8], “inactive”. In addition, the result in assay [9], in assay [10], in assay [11], in [16], in [12] and in assay [13] was inactive. Moreover, the outcome in the assay with CD38, CD38 (gene 952) is “inactive”; in the assay with CD40, CD40 (gene 958) [14], “inactive”; in the assay with CD69, CD69 (gene 969), “inactive”; in assay [15], “inactive”; in [17], “inactive”. For the same compound, the AC50 in assay [2] is 30.4 µM (active); in [3] it was 31.2 µM (active).
Take `CCCCCCCCCCCC`: the AC50 is 6.76 µM (active) and 8.48 µM (active) in assay [1]; 6.78 µM (active) and 7.3 µM (active) in assay [2]; 11.1 µM (active) in assay [3]; 20 µM (active) with CD40, CD40 (gene 958) [4]; 30.5 µM (active) and 32.7 µM (active) in assay [5]; 33.1 µM (active) and 30.7 µM (active) in assay [6]. The AC50 in [8] was 14.4 µM (active) and 29.6 µM (active); in assay [9], 36.3 µM (active); in [10], 12.9 µM (active) and 14 µM (active); in assay [12] it was 28.7 µM (active) and 20.7 µM (active); in [13] it was 33 µM (active) and 31 µM (active). The outcome with CD40, CD40 (gene 958) [4] was “inactive”; in assay [7], “inactive”; in assay [9] it was “inactive”; in [11] it was “inactive”; with CD38, CD38 (gene 952), “inactive”; in the assay with CD40, CD40 (gene 958) [14], “inactive”. The outcome was “inactive” with CD69, CD69 (gene 969); “inactive” in assay [15]; “inactive” in [17]; “inactive” in [18].
Take `OCCN1CN(CCO)CN(CCO)C1`: the result in assay [1], in [2], in assay [3], in assay [7] and in [10] was inactive. For the same compound, the AC50 with CD40, CD40 (gene 958) [4] was 36 µM (active); in assay [5] it was 29.9 µM (active); in [6], 28.2 µM (active); in [8] it was 31.4 µM (active); in assay [9], 13.1 µM (active); in [11], 25.7 µM (active). Moreover, the AC50 was 20 µM (active) in assay [16]; 36.6 µM (active) in [12]; 31.1 µM (active) in assay [13]; 31.6 µM (active) with CD38, CD38 (gene 952); 31.1 µM (active) with CD40, CD40 (gene 958) [14]; 38.7 µM (active) with CD69, CD69 (gene 969). In addition, the AC50 in [15] and in assay [17] was 20 µM (active) throughout.
For `O=C1OC2(c3ccccc31)c1cc(I)c(O)c(I)c1Oc1c2cc(I)c(O)c1I`, the AC50 in [1] is 3.51 µM (active); in assay [2], 14.9 µM (active); in [3], 9.05 µM (active); with CD40, CD40 (gene 958) [4], 8.71 µM (active); in assay [5], 8.58 µM (active); in assay [8], 9.13 µM (active). For the same compound, the AC50 in assay [9] is 6.33 µM (active); in [10], 3.14 µM (active); in assay [11], 6.69 µM (active); in assay [16] it was 19.8 µM (active); in assay [13], 9.02 µM (active); in the assay with CD38, CD38 (gene 952) it was 7.06 µM (active). Also, the AC50 was 12 µM (active) with CD40, CD40 (gene 958) [14]; 10.5 µM (active) in the assay with CD69, CD69 (gene 969); 10.2 µM (active) in assay [15]. The outcome in assay [6], in assay [7] and in assay [12] was inactive.
